Test results taken from PubChem BioAssay AID504444 (National Center for Advancing Translational Sciences (NCATS), 2011).
The campaign covered roughly 360,000 compounds. About 7,500 (2.1%) were called active. Not shown: some 20% with an inconclusive outcome. The list comes from a sample in which actives are over-represented; it also holds similar structures and randomly drawn compounds. A number with no mark means an inactive call. The call rests on the fitted dose curve; in most records, active means well fitted inhibition curve with a large enough effect; inconclusive means small, poorly fitted or top-dose-only effect, or effect the other way; inactive means flat fitted curve, though single readings scatter.

Assay: Nrf2 qHTS screen for inhibitors; further: nearly all actives have a fitted effect of over 60% in size
Conditions: A549 ARE-Fluc reporter, luciferase luminescence, 18-24 h; series mostly up to 46 µM; activity change, negative = inhibition: at the top concentration
From the text: NIH Molecular Libraries Probe Production Network [MLPCN]
NIH Chemical Genomics Center [NCGC]
Assay Provider: Shyam Biswal, Johns Hopkins University
Nrf2 is a transcription factor that maintains cellular redox homoestasis and protects cells from xenobiotics. Nrf2 binds to the antioxidant response element (ARE) to induce gene expression of a broad spectrum of genes that encode for antioxidants. […] Finding a small molecule that act as an inhibitor of Nrf2 function would represent a novel therapeutic target that could lead to improvement in survival of patients undergoing chemo- and/or radio- therapy.
This is the Nrf2 activity measured in the luminescent read.
1. Shibata, T., et al., Genetic Alteration of Keap1 Confers Constitutive Nrf2 Activation and Resistance to Chemotherapy in Gallbladder Cancer. Gastroenterology, 2008.
2. Sjoblom, T., et al., The consensus coding sequences of human breast and colorectal cancers. Science, 2006. 314(5797): p. 268-74.
NCGC Assay Protocol Summary:
A concentration-response assay was performed with A549 ARE_Fluc cells which are suspended in 5% FBS OPTI-MEM. Five uL were dispensed into 1536-well white TC-treated plate using the Kalypsys dispenser to achieve a density of 5000 cells/well in all columns except column 1. The plate is incubated at 37deg C at 5% CO2 for 2 hours before 23 nL of compounds are added with the Kalypsys pin tool equipped with a 1,536-pin array containing 10-nL slotted pins (FP1S10, 0.457-mm diameter, 50.8 mm long; V&P Scientific). The control compounds Budesonide and Staurosporine are both added at a concentration of 2mM and Budesonide is also added as a 1:10 titration, starting at 200uM, to achieve dose-response. After an 18-24 hour incubation at 37deg C at 5% CO2, 5ul of medium is added to column 1. Afterwards 1ul of 5x of CellTiter-Fluor (Promega) is added to every well. The plate is then incubated at 37deg C at 5% CO2 for 30 minutes before they are read on the ViewLux (Perkin Elmer) for a fluorescent read Ex=405(10)/Em=525(10) for a 3 second exposure, 2x binning, and high gain. Then 3 uL of 3x BugLite is dispensed into all wells and the plate is incubated at ambient room temperature for 15 minutes. Afterwards another ViewLux read is performed using the clear filter to get a luminescent read with the settings of 40 second exposure, 2x binning, and high gain. Cytotoxicity is assessed through the first fluorescent read and then biochemical activity against Nrf2 is measured in the luminescent read.
On the % scale 0 is the no-effect control and ±100 the full control effect; potency means the concentration at half of the fitted maximal effect.

SMILES | activity change, negative = inhibition | Potency
O=C(NOCc1ccccc1)c1cccc([N+](=O)[O-])c1 | 5.07% | 
Cc1noc(C)c1-c1ccc2ncnc(NCc3ccc(F)c(F)c3)c2c1 | -20.5% | 
O=C(NC1CCCC1)C(=O)c1c[nH]c2ccccc12 | 19.9% | 
Cc1cc(OCC(=O)Nc2ncn[nH]2)c(C)c(C)c1Br | 5.95% | 
Cc1ccccc1C(=O)O | -0.366% | 
COCCNC(=O)CSc1nc(-c2ccccc2)[nH]c1-c1ccc(C)cc1 | -5.73% | 
O=C(Cn1cc(SCc2cccc(Cl)c2)c2ccccc21)N1CCCCC1 | -21.2% | 
COc1ccc(N2CCN(C(=O)CCc3nc(-c4ccc(C)cc4)no3)CC2)cc1 | -18.5% | 
CCN1/C(=C/c2ccc3ccc(C)cc3[n+]2CC)Sc2ccccc21 |  | 13 µM (active)
CCOC(=O)c1c(C)oc2nc(C)nc(N(CC(C)C)CC(C)C)c12 | -23.4% | 
CCOC(=O)C1=C(C)N(C[C@@H]2CC[C@@H](Cc3ccc(-c4ccccc4)cc3)O2)C(=O)NC1c1ccc([N+](=O)[O-])cc1 (some centres not stated) | -22.3% | 
CC(=O)NCCNC(=O)c1cc(-c2cccc3ccccc23)nc2ccccc12 | 7.96% | 
O=C(Cc1ccccc1)NC(=S)Nc1ccc(N2CCCCC2)cc1 | 9.44% | 
CC(=O)c1ccc(N2CCN(C(=O)c3ccc(Cl)c(S(=O)(=O)NC4CC4)c3)CC2)c(F)c1 | -4.28% | 
CSc1nc(-c2ccccc2)nc(C(Cl)Cl)n1 |  | 23.1 µM (active)
COc1cccc(NC(=O)CSc2cc(=O)n(C)c3ccc(Cl)cc23)c1 | -28% | 
COc1ccc2c(c1)c(N1CCCC1=O)c(C(=O)Nc1ccccc1C(F)(F)F)n2C | 25.9% | 
COc1cccc(NC(=O)c2ccc(S(=O)(=O)N(C)C)cc2)c1 | -11.6% | 
CCN1CCC(O)(/C=C/c2ccc(C)cc2)C(C(=O)/C=C/c2ccc(C)cc2)C1 (configuration not stated) | -22.3% | 
COc1ccc(-c2noc(CCC(=O)N3CCN(c4cccc(C)c4)CC3)n2)cc1 | -21.2% | 
O=C(NCCNc1ccc([N+](=O)[O-])cc1Cl)c1ccccc1F |  | 16.4 µM (active)
CCOC(=O)c1ccc(NC(=O)c2nc[nH]c2C(=O)N[C@@H](CCCCNC(=O)OC(C)(C)C)C(=O)OC(C)(C)C)cc1 |  | 23.1 µM (active)
COc1ccc(C)cc1NC(=O)COCc1cc(-c2cccs2)on1 | -15.1% | 
O=C(CC1Sc2ccccc2NC1=O)NNc1ccc(Cl)c(Cl)c1 (configuration not stated) | -2.12% | 
Cc1ccc(O)c(NC(=O)CCS(=O)(=O)c2nc(-c3ccc4c(c3)OCO4)cc(C(F)(F)F)n2)c1 | 8.08% [at 9.27 µM] | 
COc1ccccc1C(=O)Nc1c(C(=O)N(C)Cc2ccccc2)sc2nc(C)c(Cl)c(C)c12 |  | 14.6 µM (active)
CN(C)c1nc(N)nc(CSc2nnnn2-c2cccc3ccccc23)n1 |  | 6.51 µM (active)
